Out of some 63,000 compounds screened, about 1,100 (1.7%) were called active. The sample as a whole holds a higher share of actives than the screen did. Results with a measured potency or affinity are listed apart. Values without a mark were called inactive.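 Rule for the calls: active = compounds whose percent cytotoxicity in the single-dose primary screen, scaled between solvent and toxic-drug controls, exceeds 50; inactive = the rest.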
Experiment: cytotoxicity in KRAS-transformed pancreatic duct cells, primary screen, cell-based, fluorescence, HTS (AID 431);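 note: 0% = DMSO solvent wells and 100% = doxorubicin-treated wells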
Conditions: HPDE-C7K KRASV12 cells, Alamar Blue viability, 48 h; at 10 µM; hits give high values

SMILES | cytotoxicity
COCCn1nnnc1SCC(=O)N1CCCCC1 | -12.2%
CCOC(=O)CN(C(=O)CSc1nnc(-c2ccc(OC)c(OC)c2)o1)c1ccc(F)cc1 | -21.9%
NS(=O)(=O)c1ccc(Nc2nc(-c3ccc(O)cc3)cs2)cc1 | 32.7%
C=CCSC1=N/C(=C\C=C\c2ccco2)C(=O)S1 | 33.1%
COc1ccc(-c2cnc(N)nc2-c2ccc(OC)cc2O)cc1 | -1.3%
COc1ccc(CCNS(=O)(=O)c2cccc(F)c2)cc1OC | -5.1%
COc1ccccc1NC(=O)CSc1nnc(-c2ccncc2)o1 | -3.6%
CCOC(=O)c1ccc(OCC(=O)c2ccc(O)cc2O)cc1 | 11.9%
COc1ccc(NC(=O)Cn2nnc(-c3ccccc3NC(=O)c3cccs3)n2)cc1 | 9.5%
Cc1ccc(-c2nc3cccnc3o2)cc1NC(=O)COc1ccc(Cl)cc1C | 0.4%
O=C(Nc1ncc(Cc2ccccc2)s1)C1CCCO1 (stereo not given) | 6.8%
CCn1cc(C(=O)NCc2ccccc2OC)c(=O)c2ccc(C)nc21 | -1.4%
CCCc1nc(N2CCCC2)c(C#N)c2c1CCCC2 | 87.9% (active)
COc1ccc(-c2nnnn2CCc2ccccc2)cc1 | -2.2%
O=C(O)CCn1[nH]c(=O)ccc1=O | -18.2%
CCOc1ccc(S(=O)(=O)Nc2cc(OC)ccc2OC)cc1 | 75.9% (active)
Cc1cccc(N2CCN(C(=O)C3CCCN(S(=O)(=O)c4cccc5cccnc45)C3)CC2)c1C (stereo not given) | 24.5%
COc1ccc(CCn2c(-n3nc(C)cc3C)nc3c2c(=O)[nH]c(=O)n3C)cc1 | 52.6% (active)
Oc1cccc(Nc2ncnc3ccccc23)c1 | 4.2%
O=C(CSc1ncc(-c2ccccc2)nn1)NCc1ccco1 | -13.8%
CCOc1ccccc1NC(=O)CN(c1ccc(OC)cc1)S(=O)(=O)c1c(C)noc1C | 52.8% (active)
O=C1c2oc3ccccc3c(=O)c2C(c2ccc(Br)cc2)N1c1ncccn1 (stereo not given) | 5.4%
CCOC(=O)N1CCC(NC(=O)CNS(=O)(=O)c2ccc(Br)s2)CC1 | 6.3%
CC1CCN(S(=O)(=O)c2ccc3[nH]cc(C(=O)NCCN4CCOCC4)c(=O)c3c2)CC1 | 57.8% (active)
CC(=O)OCC1OC(n2ccc(=O)[nH]c2=O)C(O)C1O (stereo not given) | 0.8%

SMILES | cytotoxicity
O=S(=O)(Nc1nccs1)c1ccc2c(c1)OCCO2 | 5.1%
O=C(C1CCN(S(=O)(=O)c2cccnc2)CC1)N1CCN(C2CCCC2)CC1 | -8.1%
CCOC(=O)c1[nH]c2ccc(F)cc2c1NC(=O)CN1CCN(C/C=C/c2ccccc2)CC1 | 65% (active)
O=C(Cn1ncc2c(=O)oc3ccccc3c21)NC1CC1 | -0.5%
CN(C)S(=O)(=O)c1ccc(C(=O)Nc2ccc(Cl)cc2)cc1 | 1.5%
CCOC(=O)c1c(C)oc2c1c(C(c1cccnc1)N1CCN(C)CC1)c(O)c1ccccc12 (stereo not given) | 125% (active)
O=C(NCC1CCCO1)c1sc(=S)n2c1[nH]c(=O)c1ccc(C(=O)N3CCCCC3)cc12 (stereo not given) | 5.2%
CCC(Sc1nc2cc3c(cc2c(=O)n1Cc1ccco1)OCO3)C(=O)Nc1ccccc1OC (stereo not given) | -11.9%
C=CCOc1nc2c(c(=O)n(C)c(=O)n2C)n1Cc1ccc(Cl)cc1Cl | -24.2%
O=C(Oc1c(Cl)cc(Cl)c2cccnc12)N1CCCCC1 | 10.8%
O=C(CCCn1c(=S)[nH]c2cc3c(cc2c1=O)OCO3)N1CCN(c2ncccn2)CC1 | -12.6%
CCOC(=O)Nc1ccc2c(c1)N(C(=O)CCN(C)C)c1ccccc1S2 | 15%
O=C(Nc1ccc(S(=O)(=O)N2CCCCC2)cc1)c1ccncc1 | -7.1%
COc1ccc(S(=O)(=O)NC2CCCC2)cc1Br | 8.9%
COC(=O)c1ccc(-c2nc3ccc(C)cc3o2)cc1 | 54.8% (active)
O=C(NCCc1ccccc1)c1ccnc(/C=N/O)c1 | -14.3%
CCc1cc(-c2[nH]ncc2-c2ccc3c(c2)OCO3)c(O)cc1O | 64.9% (active)
Cc1cccc(C)c1NC(=O)CSc1nnc(-c2ccoc2C)n1C | -5.8%
COC(=O)c1ccccc1NC(=O)CN1CCC(n2nnc3cc(C)ccc32)CC1 | 7.1%
O=S(=O)(c1ccc(C2CCCCC2)cc1)N1CCN(c2ncccn2)CC1 | 0.7%
O=C(c1ccco1)N1CCN(c2ncnc3c2[nH]c2ccc(Br)cc23)CC1 | 10%
Cn1c(SCC2CCCO2)nnc1-c1ccncc1 (stereo not given) | -3.1%
Cc1ccc2nc(N3CCN(C(=O)c4cccs4)CC3)c(C#N)cc2c1 | 2%
CCc1nnc(NC(=O)CSc2nnc(-c3ccccc3OC)n2-c2ccccc2)s1 | -6.6%
COc1cccc(C(=O)Nc2nnc(-c3ccc(F)cc3)o2)c1 | 10.3%

— PubChem BioAssay AID431 (Sanford-Burnham Center for Chemical Genomics, 2006)
